# Source: PubChem
# APOBEC3A inh: human APOBEC3A DNA deaminase inhibition | 330,000 tested, 0.41% active | recombinant A3A, FAM/TAMRA ssDNA deamination fluorescence | P31941 | inhibition, % at 20 µM;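 active = at least 40% inhibition at 20 µM here, with at most 30% in a related deaminase screen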;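 also: plate controls were A3A with DMSO for no effect and wells lacking A3A enzyme for full effect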
# PABP FP inh: PABP-poly(A) binding inhibition | calls only at 35 µM | P11940 | PABP-poly(A) RNA binding, fluorescence polarization | AID 2014 | 290,000 tested, 1% active;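 also: calls also rest on retests at 20 µM and on dose response follow-up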
# Target sequence (P11940 whole entry, looked up): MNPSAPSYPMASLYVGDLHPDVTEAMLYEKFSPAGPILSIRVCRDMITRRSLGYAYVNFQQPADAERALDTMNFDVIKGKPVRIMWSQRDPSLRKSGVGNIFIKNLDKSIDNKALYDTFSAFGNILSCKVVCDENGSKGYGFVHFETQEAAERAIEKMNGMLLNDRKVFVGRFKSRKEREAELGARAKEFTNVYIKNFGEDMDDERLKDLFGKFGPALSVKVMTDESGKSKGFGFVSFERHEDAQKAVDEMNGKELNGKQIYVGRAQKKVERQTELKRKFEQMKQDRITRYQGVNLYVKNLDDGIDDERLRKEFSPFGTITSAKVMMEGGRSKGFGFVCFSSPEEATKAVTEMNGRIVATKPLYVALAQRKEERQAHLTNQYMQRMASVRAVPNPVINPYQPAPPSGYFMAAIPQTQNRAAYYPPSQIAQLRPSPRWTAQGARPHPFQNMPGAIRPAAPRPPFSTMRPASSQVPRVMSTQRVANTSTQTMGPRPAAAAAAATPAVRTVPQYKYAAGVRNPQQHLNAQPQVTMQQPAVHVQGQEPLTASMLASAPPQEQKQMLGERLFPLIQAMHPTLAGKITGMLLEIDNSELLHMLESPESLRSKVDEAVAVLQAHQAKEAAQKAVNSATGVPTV
# eIF4H FP inh: inhibitors of RNA binding by human eIF4H; Q15056; eIF4H fluorescence polarization binding assay; inhibition, % at 35 µM; 290,000 tested, 0.94% active; AID 2012;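 also: calls also rest on retests at 20 µM and on dose response follow-up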
# PHOSPHO1 inh: blocks human PHOSPHO1 phosphatase activity; recombinant PHOSPHO1, absorbance phosphatase assay; inhibition, % at 13.3 µM; 290,000 tested, 1.1% active; AID 1565; in the data active = inhibition above about 60%
# MLLE-PAM2 inh: blocks PAM2 peptide binding to the PABP1 MLLE domain; inhibition, % at 20 µM; 360,000 tested, 0.36% active; GST-MLLE / FITC-PAM2 fluorescence polarization; AID 588489; P11940; in the data active = inhibition above about 35%, passing the limit was not always enough;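 also: plate controls were DMSO wells with GST-MLLE for no effect and wells lacking GST-MLLE protein for full effect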
# A3G deaminase: inhibitors of human APOBEC3G DNA deaminase | AID 493012 | 330,000 tested, 0.28% active | recombinant A3G, ssDNA deamination FAM/TAMRA fluorescence | inhibition, % at 20 µM | Q9HC16;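 active = inhibition of at least 40% at 20 µM, with no more than 30% in the related APOBEC3A deaminase screen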;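 also: plate controls were DMSO wells with A3G for no effect and wells lacking A3G enzyme for full effect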
# APOBEC3G confirm: APOBEC3G (human) deaminase inhibition, confirmed; shares compounds with A3G deaminase; recombinant A3G ssDNA deaminase, UDG/FAM-TAMRA fluorescence; inhibition, % at 20 µM; 890 tested, 72% active;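 active = inhibition reaching a set limit in any replicate at 20 µM, the limit being 80% of the first screen's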
# UDG A3G counter: inhibits E. coli UDG, flagging false APOBEC3G inhibitors; shares compounds with A3G deaminase; UDG counterscreen, FAM/TAMRA oligo fluorescence; inhibition, % at 20 µM; 710 tested, under 10 active;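 active = compounds giving 40% or more inhibition at 20 µM in any one of the three replicates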;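 also: plate controls were DMSO wells with UDG and oligo for no effect and DMSO wells lacking both for full effect; inhibitors lower the FAM signal released by uracil excision and alkaline cleavage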
# Active calls of the source: *; i = inactive; x = no result given. A selection: hits, their analogues and other compounds. The true share with any hit is near 2.6%. Unless noted, no rule for the calls is given here.
SMILES,APOBEC3A inh,PABP FP inh,eIF4H FP inh,PHOSPHO1 inh,MLLE-PAM2 inh,A3G deaminase,APOBEC3G confirm,UDG A3G counter
CCOC(=O)c1cccc(NC(=O)Cn2cc3c(n2)CCC(C)C3)c1 (stereo not given),1.9,i,-7.7,-9.0,3.4,46.9*,-2.4,x
COc1ccccc1C(=O)C1Nc2ccccc2-c2nnc(SC)nc2O1 (stereo not given),-5.9,i,-2.3,-8.3,22.5,-0.9,x,x
CCOC(=O)Cc1csc(-n2sc3ccccc3c2=O)n1,0.3,i,1.2,95.7*,10.2,81.4*,84.0*,3.2
Cc1cccc(C)c1OCc1n[nH]c(=S)n1N,3.2,i,-10.5,1.8,-16.9,40.3*,54.5*,-3.1
COc1ccc(N=c2ssnc2Cl)cc1,4.7,i,2.2,77.3*,26.2,69.7*,78.5*,2.6
Cc1ccc(-c2cn3c(=S)[nH]nc3s2)cc1,3.2,i,-17.7,67.5*,-3.3,79.7*,66.1*,-3.6
CN(C(=O)Cn1cc(C(F)(F)F)cc(Cl)c1=O)C1CCS(=O)(=O)C1 (stereo not given),-0.5,x,x,x,0.5,-7.3,x,x
O=C(Nc1ccc(N2CCOCC2)cc1)c1ccc2nc(-c3ccco3)c(-c3ccco3)nc2c1,7.1,i,15.3,-26.0,12.4,-0.1,x,x
CC(C)CN1CCC1(C)C(=O)Nc1cc(-c2ccccc2)nn1C (stereo not given),x,x,x,x,-4.3,x,x,x
Cc1cc2cc(CN(Cc3ccc4c(c3)OCO4)Cc3nnnn3C3CCCC3)c(=O)[nH]c2cc1C,-1.7,i,-2.1,-11.6,1.5,-6.2,x,x
O=C(CCC(=O)OCC(=O)c1ccc(Cl)cc1Cl)Nc1cccc2cccnc12,-1.5,i,-9.6,-2.9,13.7,54.1*,-4.3,-0.7
Cc1ccccc1OCc1n[nH]c(=S)n1Cc1ccccc1,-10.8,i,-0.3,-18.8,-32.6,-8.2,x,x
O=C(Oc1c(Br)cc(C(=S)N2CCOCC2)cc1Br)c1ccc(Cl)cc1,2.3,i,1.4,95.9*,26.8,61.9*,20.4*,-1.6
O=C(NCc1cccnc1)C(=O)NCC(c1ccco1)N1CCN(c2ccc(F)cc2)CC1 (stereo not given),-2.4,i,-4.4,-12.5,-4.8,42.4*,-9.8,-1.6
COc1ccc(S(=O)(=O)Nc2cc3c4c(c2)CCC(=O)N4CCC3)cc1C,-2.7,x,x,x,8.6,-2.8,x,x
CCN1CCN(c2c(S(=O)(=O)c3ccc(C)c(C)c3)cnc3ccc(F)cc23)CC1,1.4,i,-12.8,33.4,1.9,-4.1,x,x
Cn1c(Cc2ccc3c(c2)OCO3)nnc1SCC(=O)NC1CCCC1,-0.1,i,-2.9,8.6,x,-5.9,x,x
O=C1C=CC(=O)C(C2=C3C(=O)N(CCc4ccccc4)CC(=O)N3CCC2)=C1,3.3,i,75.3,2.1,x,89.7*,93.2*,2.7
C=CCn1c(-c2cc(OC)cc(OC)c2)n[nH]c1=S,-3.1,i,4.4,97.1*,-23.7,43.2*,81.7*,-1.8
CC(=O)Nc1cc(OC(C)=O)c2nonc2c1OC(C)=O,1.8,i,-0.6,11.4,18.4,75.6*,69.8*,x
CC(=O)Nc1cccc(C(=O)OCc2ccccc2)c1,0.3,i,4.6,0.1,11.8,-3.1,x,x
CS(=O)(=O)NCCSCc1ccccc1,4.5,i,-4.4,0.2,0.5,0.3,x,x
Cn1cccc1Cc1nnc(SCC(=O)Nc2ccc(F)cc2)n1CCc1ccccc1,-6.4,i,-18.3,-6.2,-7.2,-8.8,x,x
O=C(Cn1c(=O)oc2ccccc21)Nc1n[nH]c(=S)s1,-6.9,i,9.1,54.8,22.6,80.7*,89.8*,-2.3
C=CCN1C(=O)C2(NC(=O)c3ccccc3N2)c2ccccc21 (stereo not given),-5.8,i,-2.6,-7.1,4.1,-7.5,x,x
SMILES,APOBEC3A inh,PABP FP inh,eIF4H FP inh,PHOSPHO1 inh,MLLE-PAM2 inh,A3G deaminase,APOBEC3G confirm,UDG A3G counter
C=CCn1c(SCC(=O)c2cc(C)n(Cc3cccs3)c2C)nnc1-c1ccncc1,3.6,i,10.9,-57.0,-12.7,1.8,x,x
CC(NC(=O)c1ccccc1Br)C1CC2CCC1C2 (stereo not given),0.6,x,x,x,17.7,-2.2,x,x
O=c1c2ccccc2sn1-c1ccc(Cl)cc1,x,x,x,x,25.1,x,x,x
COC(=O)C(Cc1cnc(Cl)s1)(C(=O)OC)c1ccccc1[N+](=O)[O-],-0.6,i,0.2,8.5,-11.9,-3.4,x,x
O=C(Cc1cccs1)NCc1cccs1,4.1,i,-4.8,15.2,4.7,-0.8,x,x
CC1=C(SCCC#N)S/C(=C2\SC(C)=C(SCCC#N)S2)S1,2.5,i,3.9,95.2*,26.4,69.0*,47.4*,-2.9
CC(C)(C)[C@H]1CCC(=O)N([C@H](CSc2ccccc2)Cc2ccccc2)CC1,0.4,i,-0.8,-1.7,16.3,16.5,x,x
Cc1cccc(N2C(=S)NC3c4cc(Cl)ccc4OC2(C)C3C(=O)N(C)C)c1 (stereo not given),-3.5,i,1.0,-18.3,17.1,-3.6,x,x
COc1ccc(OCc2n[nH]c(=S)n2Cc2ccco2)cc1,-3.1,i,12.4,57.1,-1.8,43.0*,71.7*,9.6
COc1ccc(NC(=O)c2ccc3c(c2)NC(=O)CS3)cc1S(=O)(=O)Nc1ccc(Br)cc1,3.3,i,-1.0,-50.0,30.2,55.2*,30.0*,-3.5
CCOC(=O)C1(Cc2ccccc2C)CCCN(C(=O)c2ccoc2)C1 (stereo not given),-6.7,i,-4.4,27.4,4.4,-4.2,x,x
O=C(NCc1ccccc1)C(c1ccncc1)N(C(=O)c1csnn1)c1cccc(F)c1 (stereo not given),-2.4,i,-1.4,44.0,-7.1,-8.6,x,x
CC(C)(C)OC(=O)[C@H](Cc1ccccc1)NC(=O)c1ncn2c1c(=O)[nH]c1ccc(Br)cc12,x,x,x,x,4.5,x,x,x
COCc1nnc(NC(=O)CCCCCN2C(=O)c3ccccc3C2=O)s1,2.2,i,-2.2,7.0,1.6,-1.8,x,x
O=C(OCC(=O)N1CCN(C(=O)c2ccco2)CC1)c1cc(-c2ccc(Cl)c(Cl)c2Cl)nc2ccccc12,0.7,i,-1.5,19.7,-16.3,-4.6,x,x
CN(CC(=O)Nc1ccc(N2CCOCC2)cc1)C(=O)CCNC(=O)c1ccc(Br)cc1,-1.6,x,x,x,-20.1,-6.4,x,x
O=C(CSc1nc2ncccc2[nH]1)NCc1ccco1,-1.9,i,11.0,44.5,17.8,-2.5,x,x
Clc1ccccc1-c1nn2c(-c3ccncc3)nnc2s1,1.0,i,0.5,71.8*,23.9,48.9*,25.3*,-0.9
CCOc1ccc(N2C(=O)CC(Sc3n[nH]c(-c4ccccc4)n3)C2=O)cc1 (stereo not given),-2.7,i,0.2,28.3,29.2,46.1*,46.5*,0.9
CCCC(C)c1nnc(NC(=O)c2cc(C(=O)OC)cc([N+](=O)[O-])c2)s1 (stereo not given),9.5,i,-7.3,-6.8,16.6,60.2*,72.7*,1.4
